# PubChem BioAssay (NCATS)
# Inconclusive results are not listed. A call without a number means that no potency is given here. Active and inactive are the calls of the source. Calls come from the whole dose curve; as a rule, active = well fitted inhibition curve with a large enough effect; inconclusive = small, poorly fitted or top-dose-only effect; inactive = no such curve, though single readings can be large or run the other way.
# Legend:
# [1] = tested on: Zika virus NS2B-NS3 protease (unlinked complex); assay: Primary screen GU Rhodamine qHTS for Zika virus inhibitors: Unlinked NS2B-NS3 protease assay (AID 1347159); note: nearly all actives have a fitted effect of over 60% in size; note: potency is the fitted concentration of half-maximal effect
# Outline: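 Enzyme 25 nM in Tris-HCl pH 8.0 + 0.01% Tween 20; compounds up to 114 microM, 15 min RT dark; + Rhod110 substrate 1.5 microM; read t0 and 15 min; delta fluorescence → % inhibition → 4-parameter Hill fit.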
# [2] = tested on: Zika virus NS2B-NS3 protease (linked construct); assay: Primary screen NINDS Rhodamine qHTS for Zika virus inhibitors (AID 1347160); note: nearly all actives have a fitted effect of over 55% in size
# Outline: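 Enzyme (25 nM, linked NS2B-NS3) was preincubated 15 min with compound in 10 mM Tris-HCl pH 8.0, 0.01% Tween 20. Rhodamine110 substrate (1.5 microM) was then added and fluorescence read at start and after 15 min.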
SMILES,Potency [1],Potency [2]
O=C(CC(c1ccccc1)c1ccccc1)N1CCN(C(c2ccccc2)c2ccccc2)CC1,inactive,inactive
C=C(CO)C12OC1C1(C)C(=CC2=O)C(O)C(O)CC1C (configuration not stated),inactive,inactive
Cc1nc([C@](C)(O)CO)sc1-c1cnc(N)c(O[C@H](C)c2cc(F)ccc2-n2nccn2)c1,inactive,inactive
CN(C)C/C=C/C(=O)Nc1cc2c(Nc3ccc(F)c(Cl)c3)ncnc2cc1OC1CCOC1 (configuration not stated),inactive,inactive
C[C@H]1CC[C@@H]2N(C1)C[C@@H]1[C@H]([C@@H](O)[C@H](O)[C@]3(O)[C@H]1C[C@@]14OC5(O)[C@@H](C[C@@H](O)[C@@H]31)[C@]4(C)CC[C@@H]5O)[C@]2(C)O,inactive,inactive
CCCC(=O)C1CCN(c2ncnc3c2CN(C(=O)c2ccc(-c4ccccc4)cc2)CC3)CC1,inactive,inactive
C=C1[C@H](OC(C)=O)[C@H]2[C@@H](OC(C)=O)[C@](C)(OC(C)=O)C[C@]2(OC(C)=O)C(=O)[C@H](C)/C=C/C(C)(C)C(=O)[C@H](OC(=O)C(C)C)[C@H]1OC(C)=O,inactive,inactive
CC(=O)CC1CCC(C(C)C(=O)OCC(O)CO)O1 (configuration not stated),inactive,inactive
Cc1cc(=O)oc2c(C=O)c(O)ccc12,79.4 µM (active),inactive
NC(=O)[C@H](O[C@@H]1O[C@H](CO)[C@@H](O)[C@H](O)[C@H]1O)c1ccccc1,inactive,inactive
CC(C)=CCC[C@](C)(O)[C@H]1CC[C@]2(C)[C@@H]1[C@H](O)CC1[C@@]3(C)CC[C@H](O)C(C)(C)[C@@H]3[C@@H](O[C@@H]3O[C@H](CO)[C@@H](O)[C@H](O)[C@H]3O[C@@H]3O[C@H](CO)[C@@H](O)[C@H](O)[C@H]3O)C[C@]12C (some centres not stated),inactive,inactive
